PKM2 activator: qHTS Assay for Activators of Human Muscle isoform 2 Pyruvate Kinase; purified PKM2, Kinase-Glo ATP luminescence, activation; response scale: 0% is enzyme alone, no compound; Potency, µM (titrated, usually from 57.5 µM), for inactives: top-dose activation, hits mostly activators; actives 0.34% (n = 260,000); AID 1631, 2009; also: % is scaled to controls: 0 for no effect and ±100 for the full control effect; nearly all actives have a fitted effect of over 55% in size
Target sequence (P14618 whole entry, looked up, canonical isoform): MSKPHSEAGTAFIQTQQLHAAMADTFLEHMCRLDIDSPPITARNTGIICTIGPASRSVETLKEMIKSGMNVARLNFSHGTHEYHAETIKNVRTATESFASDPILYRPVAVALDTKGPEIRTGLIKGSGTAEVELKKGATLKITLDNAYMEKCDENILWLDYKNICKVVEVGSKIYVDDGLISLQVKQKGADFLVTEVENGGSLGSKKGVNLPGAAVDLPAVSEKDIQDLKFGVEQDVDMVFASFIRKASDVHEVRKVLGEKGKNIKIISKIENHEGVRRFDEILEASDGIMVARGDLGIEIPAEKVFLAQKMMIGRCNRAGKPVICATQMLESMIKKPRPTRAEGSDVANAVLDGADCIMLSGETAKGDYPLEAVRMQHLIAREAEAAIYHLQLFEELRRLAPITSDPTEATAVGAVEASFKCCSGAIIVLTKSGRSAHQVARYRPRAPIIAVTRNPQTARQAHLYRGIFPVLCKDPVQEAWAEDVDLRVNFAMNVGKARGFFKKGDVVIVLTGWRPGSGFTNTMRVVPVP
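ATP formation by purified human PK-M2, quantified via coupled luciferase luminescence after 1 h at room temperature with 0.1 mM ADP and 0.5 mM PEP final.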
Rango dissoc inh: qHTS Assay for Inhibitors of RanGTP induced Rango (Ran-regulated importin-beta cargo) - Importin beta complex dissociation | Biochemical FRET Rango-importin beta, RanGTP-induced dissociation | Potency, µM (series often up to 46.1 µM), for the others: top-dose activity change, negative = inhibition | actives 0.071% (n = 340,000) | AID 540253, 2011; calls by dose curve; also: % of control where 0% means no effect; nearly all actives have a fitted effect of over 45% in size
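Recombinant Rango FRET biosensor (EYFP–snurportin 1 IBB–cerulean CFP10) at 0.1 uM premixed with 0.25 uM importin beta in PBS, 1 mM DTT, 0.02% Tween-20, 0.1% BSA. Compound added 5 min; RanGTP-RCC1 (0.6 uM Ran, 2 mM GTP, 0.2 uM RCC1) then triggers release, read at 45 min.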
ELG1 DNA repair: qHTS screen for small molecules that inhibit ELG1-dependent DNA repair in human embryonic kidney (HEK293T) cells expressing luciferase-tagged ELG1; actives 2.3% (n = 330,000); Potency, µM (top dose mostly 46.1 µM), for inactives: at the top dose activity change, negative = inhibition, most hits filed as inhibitors; AID 504467, 2011; HEK293T ELG1-luciferase reporter, luminescence, 16 h; DNA damage induced by 5-fluorouridine; also: % is scaled to controls: 0 for no effect and ±100 for the full control effect; nearly all actives have a fitted effect of over 55% in size
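HEK293T cells expressing luciferase-tagged ELG1 (2,000/well) received 5-Fluorouridine plus compound or DMSO for 16 hr at 37 °C. Luciferase was read by ONE-Glo luminescence after 30 min at room temperature.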
Rango complex inh: qHTS Assay for Inhibitors of Rango (Ran-regulated importin-beta cargo) - Importin beta complex formation; Rango CFP/YFP FRET sensor + importin beta, 45 min; Potency, µM (highest dose often 92.2 µM), for inactives: at the top dose inhibition of complex formation; AID 540263, 2011; Importin subunit beta-1 (Homo sapiens), Q14974; actives 0.031% (n = 340,000); calls by dose curve;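 also: 0% = DMSO wells and 100% = buffer wells lacking importin beta; nearly all actives have a fitted effect of over 15% in size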
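FRET biosensor Rango (snurportin 1 IBB between N-terminal EYFP and C-terminal Cerulean), 50 nM in PBS/1 mM DTT/0.02% Tween-20/0.1% BSA, preincubated 5 min RT with compound; 0.125 microM importin beta added, 45 min RT, CFP/YFP FRET ratio read.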
Tb PFK block: qHTS Assay to Find Inhibitors of T. brucei phosphofructokinase. ATP-dependent 6-phosphofructokinase (Trypanosoma brucei brucei), O15648. T. brucei PFK, ADP-Glo luminescence. Potency, µM (doses to about 57.5 µM), for the others: at the highest dose activity, negative = inhibition, hits mostly inhibitors. actives 0.17% (n = 330,000). AID 485367, 2010;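 also: 0% = uninhibited 1x PFK enzyme wells and -100% = no-enzyme wells; nearly all actives have a fitted effect of over 60% in size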
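Compounds were pin-transferred as a titration series up to 57 uM into substrate buffer (0.5 mM F6P, 0.1 mM ATP, pH 8.0), then 1.25 nM PFK was added and reactions ran 45 min before ADP-Glo detection.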
Tb PGK inh: qHTS Assay to Find Inhibitors of Phosphoglycerate Kinase. Phosphoglycerate kinase, glycosomal (Trypanosoma brucei brucei), P07378. PGK/GAPDH coupled, Kinase-Glo luminescence, 60 min. Potency, µM (highest dose often 57.5 µM), for inactives: at the highest dose activity change, negative = inhibition, hits mostly inhibitors. actives 0.043% (n = 380,000). AID 602233, 2012; also: % is scaled to controls: 0 for no effect and ±100 for the full control effect; nearly all actives have a fitted effect of over 60% in size
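Recombinant glycosomal PGK reaction used 1,3-bisphosphoglycerate generated in-well by GAPDH (100nM final) in 100mM TEA pH 7.6, 5mM MgCl2, 0.01% Tween-20. After 60 minutes at room temperature, ATP was read by Kinase-Glo Plus luminescence end-point.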
An asterisk follows results filed as active; i = inactive; u = inconclusive; x = no result given. Shown are actives, neighbours in structure and some others; about 2.4% of the full set was active somewhere. Unless noted, calls follow the shape of the dose curve; as a rule, active = well fitted curve in the direction sought with a large enough effect; inconclusive = small, poorly fitted or top-dose-only effect, or another doubt; inactive = no such curve, though single readings can be large; an effect the other way counts as inactive or inconclusive. Potency is read from the fitted curve at half-maximal effect.

SMILES | PKM2 activator | Rango dissoc inh | ELG1 DNA repair | Rango complex inh | Tb PFK block | Tb PGK inh
CC1CCN(C(=O)c2ccc3c(c2)OCO3)CC1 | -2% | 1% | -14% | 2% | 3% | 1%
O=C(N/N=C/c1cc([N+](=O)[O-])ccc1O)c1cccc2ccccc12 | 0% | x | u | x | -1% | x
Cc1cc(NC(=O)Cn2c(=O)oc3cc(S(=O)(=O)N4CCCC4)ccc32)ccc1Br | x | x | x | x | x | 8%
COc1ccc(NC(=O)Nc2cccc3c2O[C@H](CN(C)C(=O)Nc2ccc(OC)cc2)[C@@H](C)CN([C@H](C)CO)C3=O)cc1 | x | -17% | 9.2µM* | 3% | 0% | i
CC(C)(C)c1ccc(C(=O)Nc2ccc(Cl)cc2)cc1 | -16% | 32% | u | 6% | -1% | -5%
CCOc1ccc(NC(=O)COc2ccc(C(=O)NCc3cccnc3)cc2OC)cc1 | x | 0.37µM* | -23% | 5% | 11% | 10%
Cn1c(=O)n(CCc2ccccc2)c(=O)c2c1nc1n2CCCN1CCc1ccccc1 | 3% | 13% | 23µM* | 1% | -1% | -1%
COc1ccc(NS(=O)(=O)c2ccc(N3CCCC3)c(NC(=S)Nc3ccc(SC(F)F)cc3)c2)cc1 | 8% | -6% | 23µM* | -3% | u | -12%
O=C(CN1CCC(c2nc3ccccc3s2)CC1)NCc1cccs1 | -6% | -9% | 9.2µM* | 3% | 8% | -6%
CN1C(=O)/C(=C/c2cn(CC(=O)N3CCCCC3)c3ccccc23)NC1=S | x | u | 7% | u | 4% | -7%
CCOC(=O)c1cnc(-n2nc(C)cc2C)nc1Nc1ccc(C)cc1 | -2% | 16% | u | -2% | -2% | 1%
CCc1cc2c(=O)c(-c3nc4ccccc4[nH]3)coc2c(CN2CCCCC2C)c1O (stereo not drawn) | 0% | 2% | 21µM* | 0% | 1% | -11%
Cc1cccc(NC(=O)c2nc[nH]c2C(=O)NCCCCNC(=O)c2[nH]cnc2C(=O)Nc2cccc(C)c2)c1 | x | 5% | 5.2µM* | 0% | 0% | -10%
CCOc1c(Br)cc(C2CC(=O)Nc3cc4c(cc32)OCO4)cc1OC (stereo not drawn) | x | x | x | x | x | -8%
Cc1ccc(C(=O)NC(=S)Nc2ccc(N3CCOCC3)cc2)cc1C | 0% | -1% | 10µM* | -2% | -1% | 7%
CCN(CCN(C)C)C(=O)C1CCN(S(=O)(=O)c2c(C)noc2/C=C/c2ccccc2F)CC1 | x | 2% | 14% | -3% | 1% | -1%
O=C(Nc1ccccc1O)c1cccc(NC(=O)c2ccco2)c1 | -2% | u | 12µM* | u | 0% | -13%
CC(=O)OCCn1c([N+](=O)[O-])cnc1C=[N+]([O-])C1CCCCC1 | x | x | x | x | x | 0%
COc1ccc(NC(=O)c2oc3ccccc3c2NC(=O)C2CC2)cc1OC | 0% | 7% | 16µM* | 1% | -3% | -1%
CCc1nnc(SC(CC)C(=O)Nc2ccc(OC)c(Cl)c2)c2cc3occc3n12 (stereo not drawn) | x | x | x | x | x | -9%
CSc1nccc(-c2nn(-c3ccc(C)cc3)ccc2=O)n1 | 0% | -5% | u | 0% | 1% | -4%
CN(C)S(=O)(=O)N1CCC(Oc2ccc(C(=O)N3C[C@@H]4CCC[C@H]3C4)cc2)CC1 | x | -17% | x | -5% | x | i

Bioassay records (PubChem BioAssay)
